Laboratory results from PubChem BioAssay AID1851 (National Center for Advancing Translational Sciences (NCATS), 2009).
Values joined by “and” are separate entries in the source; they are usually repeats but may differ in a detail not shown here. Equal entries are not always repeated. Screen size: about 16,000 compounds; about 5,700 (36%) were called active. Roughly 24% stayed inconclusive and do not appear here. The list shows a part of the results. Values without a mark were called inactive. Calls come from the whole dose curve; as a rule, active = well fitted curve in the direction sought with a large enough effect; inconclusive = small, poorly fitted or top-dose-only effect, or effect the other way; inactive = no such curve, though single readings can be large or run the other way.

molecular target: Cytochrome P450 1A2 (Homo sapiens) (UniProt P05177); experiment: Cytochrome panel assay with activity outcomes; settings: recombinant CYP, pro-luciferin dealkylation, luminescence, p450-cyp1a2; series mostly up to 57.1 µM
Sequence (P05177 whole entry, looked up): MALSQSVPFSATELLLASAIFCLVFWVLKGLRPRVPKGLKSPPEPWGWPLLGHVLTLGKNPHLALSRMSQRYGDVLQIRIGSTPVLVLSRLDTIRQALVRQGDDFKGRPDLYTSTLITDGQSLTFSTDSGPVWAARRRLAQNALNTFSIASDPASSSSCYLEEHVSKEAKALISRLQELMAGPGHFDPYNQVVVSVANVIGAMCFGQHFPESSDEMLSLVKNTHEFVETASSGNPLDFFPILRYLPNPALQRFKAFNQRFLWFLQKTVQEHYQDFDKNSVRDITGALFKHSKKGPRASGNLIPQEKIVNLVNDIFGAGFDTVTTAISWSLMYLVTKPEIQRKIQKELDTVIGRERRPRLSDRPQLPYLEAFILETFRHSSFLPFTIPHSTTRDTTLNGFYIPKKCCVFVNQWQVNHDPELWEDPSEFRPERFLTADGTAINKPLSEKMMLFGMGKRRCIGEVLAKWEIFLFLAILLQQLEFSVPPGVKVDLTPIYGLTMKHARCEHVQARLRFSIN
% is set by controls: 0 for no effect and ±100 for the full control effect.

| Structure (SMILES) | AC50 | activity, negative = inhibition |
| --- | --- | --- |
| Cn1ncc2c(Nc3cccc(C(=O)O)c3)ncnc21 | inactive | – |
| O=C1CC(=O)C(n2cncn2)C(c2cccc(Cl)c2)C1 (configuration not stated) | inactive | – |
| CCC(C)NS(=O)(=O)c1ccc(OCC(=O)Nc2ccc3c(c2)OCCO3)cc1 (configuration not stated) | inactive | – |
| CC#CCOC(=O)c1c(C)nc2sc3c(c2c1N)CC[C@@H](O)C3 | 25.1 nM (active) | – |
| CCn1c(SCc2ccc(C(=O)Nc3nccs3)cc2)nnc1-c1ccc(NC(C)=O)cc1 | 12600 nM (active) | – |
| CCCC[C@@H]1C[C@H]1C(NC(=O)c1ccco1)c1ccc(Cl)cc1 (some centres not stated) | 794 nM (active) | – |
| NC(N)=NC(N)=Nc1c(F)c(F)c(F)c(F)c1F | – | 10.9% [at 2.29 µM] |
| C=CCNc1nc(-c2ccc(Cl)cc2)cs1 | 2240 nM (active) | – |
| CCOC(=O)C(=Cc1ccc(-c2ccsc2C(=O)OC)o1)C(=O)OCC | 14100 nM (active) | – |
| C[C@H](N)C(=O)OC(C)(C)Cc1ccc(Cl)cc1 | 631 nM (active) | – |
| COC(=O)[C@H](CCSC)NC(=O)C/C=C\[C@@H](C)[C@@H](CO)OC | – | -1.07% [at 11.4 µM] |
| O=C(Oc1ccccc1)N1CCC2(CC1)CCN(c1ncccn1)CC2 | inactive | – |
| COc1cc(N=C(N)N=C(N)N)c2ncccc2c1 | 398 nM (active) | – |
| O=C(NCC1CCC(C(=O)O)CC1)OCc1ccccc1 (configuration not stated) | inactive | – |
| CCN1CCCC1CNC(=O)C(=O)Nc1ccccc1OC (configuration not stated) | inactive | – |
| NC(N)=NC(N)=Nc1ccc(S(N)(=O)=O)cc1 | – | -9.8% [at 11.4 µM] |
| CC(NC(=O)C1(C)CC1(Br)Br)C(C)(C)C (configuration not stated) | inactive | – |
| CCOCC(=O)Nc1c(C(=O)Nc2ccccc2OC)oc2ccccc12 | 398 nM (active) | – |
| CCOC(=O)c1ccc(-c2ccc(CO)o2)cc1 | 2510 nM (active) | – |
| NC(=S)Nc1ccc(Oc2ccc(NC(N)=S)cc2)cc1 | inactive | – |
| C/C(CCN1CCCCc2nc(C)c(C)cc21)=N\O[C@@H](C)c1cn([C@H](CO)Cc2ccccc2)nn1 | – | -1.07% [at 11.4 µM] and -1.23% [at 11.4 µM] |
| Cc1ccc(N=Cc2cc(C)n(C3CCCC3)c2C)cc1 | 10000 nM (active) | – |
| Clc1ccccc1-c1nc(NCc2cccs2)c2ccccc2n1 | 1000 nM (active) | – |

| Structure (SMILES) | AC50 | activity, negative = inhibition |
| --- | --- | --- |
| COc1ccc(NC(=O)CN(C)S(=O)(=O)c2ccc(Cl)cc2)c([N+](=O)[O-])c1 | inactive | – |
| Cn1c(=O)n(CCC(=O)O)c2ccccc21 | inactive | – |
| O=C(CSc1nccn1-c1ccccc1)c1ccc(Cl)cc1 | 891 nM (active) | – |
| O=C(N/N=C/c1ccccn1)c1ccco1 | 15800 nM (active) | – |
| COc1ccccc1CCn1c(=O)c(-c2ccc(Cl)cc2)nc2cncnc21 | 631 nM (active) | – |
| CCCCN(C(=S)Nc1ccccc1)C1CCS(=O)(=O)C1 (configuration not stated) | inactive | – |
| CCCn1c(N)c(C(=O)CSc2nc(C)cs2)c(=O)n(C)c1=O | 15800 nM (active) | – |
| Cc1ccc(-c2nc(-c3nccc4ccccc34)oc2-c2ccccc2)cc1 | 2510 nM (active) | – |
| COc1ccc2c(c1OC)C(=O)N(C(C)C(=O)O)C2=O (configuration not stated) | inactive | – |
| COC(=O)CSc1nnc(CNc2ccc(Cl)cc2)n1-c1ccccc1 | 12600 nM (active) | – |
| O=C(NCc1ccc(F)cc1)C(c1ccncc1)N(C(=O)c1csnn1)C1CC1 (configuration not stated) | inactive | – |
| COc1ccc(/C=N/OCc2nc3c4c(ncn3n2)Oc2ccc3ccccc3c2C4c2ccccc2)cc1 (configuration not stated) | inactive | – |
| N#C/C(=C\c1ccc(O)c(O)c1)C(=O)NCCCc1ccccc1 | 12600 nM (active) | – |
| O=C(c1cccc(F)c1)N1CCC2(CCCN(Cc3ccccc3)C2)CC1 | inactive | – |
| Cc1cc(OC(=O)c2cc(F)c(F)cc2Cl)nc(C)n1 | inactive | – |
| CNc1oc(-c2ccc(Cl)cc2)nc1C#N | 1780 nM (active) | – |
| NC(=O)c1ccc[n+](CC(=O)OCCC23CC4CC(CC(C4)C2)C3)c1 | inactive | – |
| CCOC(=O)NNC1CC(=O)N(c2ccc(OC)cc2)C1=O (configuration not stated) | inactive | – |
| Cn1c(=O)cnc2cnc(Nc3ccccc3)nc21 | 2000 nM (active) | – |
| O=c1c(CCc2ccccc2)nc2cnc(Oc3ccccc3)nc2n1C1CC1 | 7940 nM (active) | – |
| Cc1ccccc1C(=O)N/N=C/c1ccncc1 | 12600 nM (active) | – |
| c1ccc(CCSc2nccn2-c2ccccc2)cc1 | 1780 nM (active) | – |
| N=C(N)SCc1cccc2c(=O)cc(-c3ccccc3)oc12 | 126 nM (active) | – |

| Structure (SMILES) | AC50 | activity, negative = inhibition |
| --- | --- | --- |
| O=C(c1ccncc1)N1CCC2(CC1)CN(c1ccccc1)C2 | inactive | – |
| Cc1sc2nc(SCC(=O)C(C)(C)C)n(Cc3ccco3)c(=O)c2c1C | 891 nM (active) | – |
| COc1ccccc1-c1nc(NCc2cccnc2)c2ccccc2n1 | 794 nM (active) | – |
| CC[N+](CC)(CC)CC(=O)Nc1c(C)cccc1C | inactive | – |
| c1cncc(CNc2ncncc2-c2cccnc2)c1 | 5010 nM (active) | – |
| Cn1c(=O)c(-c2ccc(F)cc2)nc2cncnc21 | 158 nM (active) | – |
| COc1cccc(Cn2c(=O)c(-c3ccc(Cl)cc3)nc3cnc(N4CCN(C)CC4)nc32)c1 | inactive | – |
| CC1Cc2ccccc2N1C(=O)Cn1c(=O)cc(O)c2ccccc21 (configuration not stated) | 14100 nM (active) | – |
| COc1cc(C(=O)NCC(c2cccnc2)N2CCN(C)CC2)cc(OC)c1OC (configuration not stated) | 20000 nM (active) | – |
| CCCn1c(=O)c2[nH]c(-c3ccccc3)nc2n(CCC)c1=O | 79.4 nM (active) | – |
| N#Cc1cccc(-c2nccc(NCc3ccccc3)n2)c1 | 501 nM (active) | – |
| Cn1c(CN2CCCC2)nc2cc(NC(=O)C3CCCCC3)ccc21 | inactive | – |
| CCNc1ncc2ncc(=O)n(C3CC3)c2n1 | 3160 nM (active) | – |
| O=C(N/N=C/c1ccco1)c1ccccn1 | 6310 nM (active) | – |
| CS(=O)(=O)c1ccccc1-c1nc(-c2cc(C(F)(F)F)cc(C(F)(F)F)c2)no1 | inactive | – |
| CN1CCN(c2nc3c(c(=O)n(C)c(=O)n3C)n2C)CC1 | – | -16.8% [at 2.29 µM] |
| O=C(NNC(=O)c1cc2cc3ccccc3nc2s1)c1cccc(C(F)(F)F)c1 | inactive | – |
| Cc1c(Cl)cccc1NC(=O)CC1NCCNC1=O (configuration not stated) | inactive | – |
| C[C@H](O)[C@H](O)[C@@H]1CNc2nc(N)[nH]c(=O)c2N1 | inactive | – |
| C=CCNc1sc(C(=O)c2ccc(C)cc2)c(N)c1C#N | 1780 nM (active) | – |
| N/N=C1/c2ccccc2N[C@H]1OC(=O)Nc1cccc(Cl)c1 | 794 nM (active) | – |
